Source: PubChem
Mdm2 MdmX PPI – inhibitors of human Mdm2-MdmX association, primary screen, cell-based, luminescence, split luciferase, SaOS-2, uHTS | inhibition, % at 8 µM | actives 3% (n = 330,000) | SaOS-2 split-luciferase Mdm2/MdmX complementation;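 active = inhibition of at least 50% at 8 µM in the primary screen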
CSC inhib – cancer stem cell viability inhibitors, primary screen, luminescence; inhibition, % at 7.5 µM; actives 1.1% (n = 300,000); AID 2717, 2010; cancer stem cell-like cells viability; in the data active = inhibition above about 75%; inconclusive = no clear call, values can overlap the other calls; tested in HMLE shEcad cells
PP5 primary – PP5 phosphatase inhibitors, primary screen, biochemical, fluorescence. inhibition, % at 6.7 µM. AID 1987, 2009. actives 0.18% (n = 320,000). purified PP5c, OMFP substrate fluorescence;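 active = inhibition above the campaign's mean inhibition across all tested compounds plus 3 SD, cut at about 9.5% in these data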;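 also: 0% = DMSO only and 100% = 100 µM cantharidin control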
Beta cell apopt – inhibitors of cytokine-induced beta cell apoptosis, primary screen, luminescence; protection from apoptosis, % (test concentration not listed); AID 435005, 2010; INS-1E cytokine-induced death, ATP luminescence, 48 h; percent of positive-control rescue, neutral wells zero; actives 0.8% (n = 300,000);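 active = Every replicate reaches about 75%, or at least half do and their mean reaches it too, limit read from the data; inconclusive = At least half of replicates reach the limit but their mean does not; inactive = Under half of replicates reach the limit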;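 also: 0% = cytokine-treated negative control wells and 100% = positive control rescue; higher means more ATP so stronger rescue from cytokine killing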
PP1 inh – PP1-alpha phosphatase inhibitors, primary screen, counter-screen for PP5 inhibitor project, biochemical, fluorescence, OMFP substrate, single point. Serine/threonine-protein phosphatase PP1-alpha catalytic subunit (Homo sapiens), P62136. purified PP1alpha. inhibition, % at 6.7 µM. actives 0.9% (n = 320,000);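 active = inhibition above the mean inhibition of all tested compounds plus 3 SD, computed separately for each screening campaign, cut at about 15% in these data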
Target sequence (P62136 whole entry, looked up): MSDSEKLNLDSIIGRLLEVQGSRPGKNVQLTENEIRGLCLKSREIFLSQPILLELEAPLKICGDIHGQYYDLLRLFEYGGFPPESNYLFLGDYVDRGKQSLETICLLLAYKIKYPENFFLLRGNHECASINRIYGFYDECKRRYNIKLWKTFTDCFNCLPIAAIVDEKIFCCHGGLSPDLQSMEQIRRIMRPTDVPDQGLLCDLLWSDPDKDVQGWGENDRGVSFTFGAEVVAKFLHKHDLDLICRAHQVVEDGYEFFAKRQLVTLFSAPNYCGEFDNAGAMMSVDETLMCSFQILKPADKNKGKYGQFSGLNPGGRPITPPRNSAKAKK
Calb FLC – C. albicans growth inhibition with fluconazole, primary screen, CaCi-2 strain, Alamar Blue fluorescence; C. albicans CaCi-2 (fluconazole-resistant clinical isolate) + fluconazole, 48 h; growth inhibition, % (concentration not given with the values); actives 0.57% (n = 300,000); AID 1979, 2009;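 active = growth inhibition above about 58% in most replicates, limit read from the data, passing the limit was not always enough; inconclusive = exactly half the replicates above a set limit; inactive = most replicates below a set limit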;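 also: all wells also contain fluconazole at 8 µg/ml as a sub-toxic cotreatment; 0% = median of DMSO wells and 100% = median of geldanamycin control wells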
Numbers without * were called inactive. Most compounds without a hit are left out; they make up all but 4.9% or so of the library.

What do the screens show for `CCCOc1c(Cl)cc(C(=O)Nc2ccc3c(c2)OCO3)cc1OCC`?
Mdm2 MdmX PPI: 39; CSC inhib: 79*; PP5 primary: 5; Beta cell apopt: 15; PP1 inh: 3; Calb FLC: 1

How did Fc1ccc(-c2cc(-c3nnc4n3CCCCC4)c3ccccc3n2)cc1 do in these assays?
Mdm2 MdmX PPI: 3; CSC inhib: -8; PP5 primary: -1; Beta cell apopt: 97*; PP1 inh: -3; Calb FLC: inconclusive

What do the screens show for `CCc1c(C)sc(NC(=S)N2CC(C)OC(C)C2)c1C(=O)OC` (configuration not stated)?
Mdm2 MdmX PPI: 0; CSC inhib: -7; PP5 primary: -1; Beta cell apopt: -3; PP1 inh: -1; Calb FLC: 9

Results for CN1CCC(OC(=O)c2cccc(Cl)c2)CC1 ?
Mdm2 MdmX PPI: 0; CSC inhib: 117*; PP5 primary: 2; Beta cell apopt: -10; PP1 inh: -6; Calb FLC: -4

Results for Cc1ccc(S(=O)(=O)N[C@@H](CO)C(=O)N[C@@H](Cc2ccc(O)cc2)C(=O)O)cc1 ?
Mdm2 MdmX PPI: 6; CSC inhib: -3; PP5 primary: -2; Beta cell apopt: 4; PP1 inh: 0; Calb FLC: 4

How did COc1ccc(Cn2c(=O)[nH]c3cc(C(=O)N4CCN(c5ccc(C(C)=O)cc5)CC4)ccc3c2=O)cc1 do in these assays?
Mdm2 MdmX PPI: 1; CSC inhib: -10; PP5 primary: 0; Beta cell apopt: 9; PP1 inh: -3; Calb FLC: 12

How did C=CCN(Cc1cccs1)C(=O)CN1CCN(S(=O)(=O)c2ccc3c(c2)OCCCO3)CC1 do in these assays?
Mdm2 MdmX PPI: 7; PP5 primary: 0; PP1 inh: -1

What do the screens show for `Cc1cc(C(=O)N/N=C/c2cc(Br)cc(Br)c2OC(=O)c2ccccc2)n[nH]1`?
Mdm2 MdmX PPI: 48; PP5 primary: 4; Beta cell apopt: 94*; PP1 inh: 2; Calb FLC: 36

Results for COc1ccc(NC(=O)Nc2nnc(CC(=O)NCc3ccccc3)s2)cc1 ?
Mdm2 MdmX PPI: 27; CSC inhib: 7; PP5 primary: 5; Beta cell apopt: -2; PP1 inh: 16*; Calb FLC: inconclusive

How did O=c1c(Cc2c(F)cccc2Cl)c(O)ccn1CCc1c[nH]c2ccccc12 do in these assays?
Mdm2 MdmX PPI: 16; CSC inhib: -7; PP5 primary: -2; Beta cell apopt: 1; PP1 inh: 1; Calb FLC: 10

How did CCCCCn1c(CN2CCN(c3cc(Cl)ccc3C)CC2)nc2c1c(=O)[nH]c(=O)n2C do in these assays?
Mdm2 MdmX PPI: 49; CSC inhib: 112*; PP5 primary: 0; Beta cell apopt: 10; PP1 inh: 2; Calb FLC: 11

What do the screens show for `CCC(=O)Oc1ccc(C2NC(=O)c3ccccc3O2)cc1OC` (configuration not stated)?
Mdm2 MdmX PPI: 5; CSC inhib: -4; PP5 primary: 0; Beta cell apopt: 2; PP1 inh: -4; Calb FLC: -4

What do the screens show for `COc1ccc(NS(=O)(=O)c2cc(NC(=O)c3ccc(=O)[nH]c3)ccc2N2CCOCC2)cc1`?
Mdm2 MdmX PPI: 7; PP5 primary: -1; Beta cell apopt: -5; PP1 inh: -6; Calb FLC: -7

How did CCCc1cc(-c2nc(N)ncc2-c2ccc3c(c2)OCCCO3)c(O)cc1OC do in these assays?
Mdm2 MdmX PPI: 40; CSC inhib: 173*; PP5 primary: 4; Beta cell apopt: 0; PP1 inh: 2; Calb FLC: -3

What do the screens show for `Cc1ccc2[nH]c3c(N4CCc5ccccc5C4)ncnc3c2c1`?
Mdm2 MdmX PPI: 39; CSC inhib: -8; PP5 primary: 1; Beta cell apopt: 101*; PP1 inh: 5; Calb FLC: 60

What do the screens show for `COc1cccc(-c2nnc(NC(=O)c3ccccc3Br)o2)c1`?
Mdm2 MdmX PPI: 8; CSC inhib: 17; PP5 primary: -1; Beta cell apopt: -6; PP1 inh: 2; Calb FLC: -6

What do the screens show for `O=[N+]([O-])c1ccc(N=Nc2c(Cl)cc(O)cc2Cl)cc1`?
CSC inhib: 110*; PP5 primary: 2; Beta cell apopt: 122*; PP1 inh: 5; Calb FLC: inconclusive

What do the screens show for `COC(=O)[C@]1(C)N[C@H](CN(C)C(=O)NC(C)C)[C@@H]2C(=O)N(C)C(=O)[C@@H]21`?
Mdm2 MdmX PPI: 9; Beta cell apopt: -4

How did COc1ccccc1CNS(=O)(=O)c1ccc(S(=O)(=O)NC2CC2)cc1 do in these assays?
Mdm2 MdmX PPI: -14; PP5 primary: 0; Beta cell apopt: -3; PP1 inh: -2; Calb FLC: 3

What do the screens show for `O=C(Cc1ccc([N+](=O)[O-])cc1)Nc1cccc(C(F)(F)F)c1`?
Mdm2 MdmX PPI: -10; CSC inhib: -2; PP5 primary: 7; Beta cell apopt: 9; PP1 inh: 1; Calb FLC: -3

Results for Cc1cc(C(=O)N/N=C/c2cc(Br)ccc2OC(=O)c2ccc(Br)cc2)n[nH]1 ?
Mdm2 MdmX PPI: 45; CSC inhib: -22; PP5 primary: -1; Beta cell apopt: 91*; PP1 inh: -1; Calb FLC: -6

How did O=C(Nc1ccc(O)c(C(=O)O)c1)Oc1ccccc1 do in these assays?
Mdm2 MdmX PPI: 3; CSC inhib: -5; PP5 primary: 1; Beta cell apopt: -1; PP1 inh: -1; Calb FLC: -1

How did CCOC(=O)c1ccc(Nc2ccc(-c3ccc(OC)c(OC)c3)nn2)cc1 do in these assays?
Mdm2 MdmX PPI: 11; CSC inhib: 6; PP5 primary: 1; Beta cell apopt: 22; PP1 inh: -1; Calb FLC: -1

How did CCCCCCc1c(C)nc(-n2[nH]c(C)c(CCO)c2=O)[nH]c1=O do in these assays?
Mdm2 MdmX PPI: 10; CSC inhib: -6; PP5 primary: -2; Beta cell apopt: 3; PP1 inh: -2; Calb FLC: 93*

What do the screens show for `Cc1ccccc1NC(=O)Cc1nc(COC(=O)CNS(=O)(=O)c2cccc(Br)c2)cs1`?
Mdm2 MdmX PPI: 10; CSC inhib: 17; PP5 primary: 3; Beta cell apopt: -2; PP1 inh: -2; Calb FLC: -6

How did CCN(CC)c1nc(SCCOC(=O)Nc2ccccc2)nc(N(CC)CC)n1 do in these assays?
Mdm2 MdmX PPI: 18; CSC inhib: 81*; PP5 primary: 6; Beta cell apopt: 8; PP1 inh: -1; Calb FLC: 5

Results for O=C(c1cc2ccccc2cc1O)N1CCN(c2ccccc2O)CC1 ?
Mdm2 MdmX PPI: 6; CSC inhib: -14; PP5 primary: 0; Beta cell apopt: -2; PP1 inh: 1; Calb FLC: 77*
